Assay results as given in the supplement of paper PMC10127200.
Structures can show the parent of a compound that is named as a salt.

What follows are compounds tested on DU145 (assay: Euclidean distance of Cell Painting phenotypic profile (signed KS, 77 features) to DMSO centroid (dimensionless distance); 5 or 10 uM (library dependent); higher = stronger phenotypic change vs DMSO (phenoactivity)). Details: 48 h.
In short: (§1)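 At 10 or 5 uM, as set by the library, and 0.1% DMSO final, compounds were applied for 48 h to five cancer lines and one healthy fibroblast line. Stained cells were imaged confocally at 20X in 9 fields per well, and Harmony extracted 77 features scored as signed Kolmogorov-Smirnov statistics against vehicle wells on the same plate. Profiles underwent plate-position correction, correlation weighting and replicate averaging at the top dose. Phenoactivity is the Euclidean distance from each such profile to the median vehicle profile.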
`CNCC[C@H](Oc1cccc2ccccc12)c1cccs1` [Duloxetine HCl] showed an Euclidean distance of 1.55. `CCOC(=O)c1ccc(OC(=O)CCCCCNC(=N)N)cc1` [Gabexate Mesylate] showed an Euclidean distance of 1.01. `O=C(O)c1cn(-c2ccc(F)cc2)c2cc(N3CCNCC3)c(F)cc2c1=O` [Sarafloxacin HCl] was tested, and the Euclidean distance was 1.78. `COc1ccccc1OCC(O)CO` (stereo unspecified) [Guaifenesin] was tested, and the Euclidean distance was 1.4. Work on `COc1ccc(C2CNC(=O)C2)cc1OC1CCCC1` (stereo unspecified) [Rolipram] yielded an Euclidean distance of 0.853.

What follows are compounds tested on FB in the same assay as above. Details: 48 h.
In short: as §1
`COCCCN1CCC(NC(=O)c2cc(Cl)c(N)c3c2OCC3)CC1` [Prucalopride Succinat] was tested, and the Euclidean distance was 0.581. With `OC[C@H]1O[C@@H](Oc2cc(O)cc(/C=C/c3ccc(O)cc3)c2)[C@H](O)[C@@H](O)[C@@H]1O` [Polydatin] the Euclidean distance was 0.978. Compound `C[N+](C)(C)NCCC(=O)[O-]` [Mildronate] has an Euclidean distance of 1.1. For `CN[C@@H]1[C@H](O)[C@H](NC)[C@H]2O[C@@]3(O)C(=O)C[C@@H](C)O[C@H]3O[C@@H]2[C@H]1O` [Spectinomycin HCl], the Euclidean distance was 1.21. Compound `Cn1cnc2c(F)c(Nc3ccc(Br)cc3F)c(C(=O)NOCCO)cc21` has an Euclidean distance of 3.82. `C/C(=N\NC(=S)N1CCC1)c1ccccn1` gave an Euclidean distance of 3.45. For `CCCCOc1nc(N)c2c(n1)N(Cc1cccc(CN3CCCC3)c1)CC(=O)N2`, the Euclidean distance was 0.941. In the case of `CN1CCc2cc3c(cc2C(=O)Cc2ccc4c(c2C1)OCO4)OCO3` [Protopine], the Euclidean distance was 0.616. `O=C(O)CCCc1cc2cc(Cl)ccc2n1S(=O)(=O)c1ccc2ncsc2c1` [Lanifibranor(IVA-337)] gave an Euclidean distance of 0.874. For `Nc1ncccc1-c1nc2ccc(-c3ccccc3)nc2n1-c1ccc(C2(N)CCC2)cc1` [Miransertib (ARQ 092) HCl], the Euclidean distance was 4.17. In the case of `CCC[C@@H]1C[C@@H](C(=O)N[C@@H]([C@H]2O[C@H](SC)[C@H](O)[C@@H](O)[C@H]2O)[C@@H](C)O)N(C)C1` [Lincomycin HCl], the Euclidean distance was 1.01. With `c1ccc(-c2nn3c(c2-c2ccnc4cc(OCCN5CCOCC5)ccc24)CCC3)nc1` the Euclidean distance was 1.75. Compound `Cc1c(-c2ccnn2C)cc(C(=O)NCc2ccc(S(C)(=O)=O)cn2)c(=O)n1-c1cccc(C(F)(F)F)c1` [Alvelestat (AZD9668)] has an Euclidean distance of 1.06. In the case of `CCCCC(=O)N(Cc1ccc(-c2ccccc2-c2nnn[nH]2)cc1)[C@H](C(=O)O)C(C)C` [Valsartan], the Euclidean distance was 0.799. In the case of `CN1C(C(=O)Nc2ccccn2)=C(O)c2sc(Cl)cc2S1(=O)=O` [Lornoxicam], the Euclidean distance was 0.965. Work on `O=C(O)Cn1nnc(-c2cc(N3CCC(Oc4cc(F)ccc4Br)CC3)no2)n1` yielded an Euclidean distance of 0.907. In the case of `CC[N+](C)(C)c1cccc(O)c1` [Edrophonium chloride], the Euclidean distance was 0.728. `N=C1CCCN1Cc1[nH]c(=O)[nH]c(=O)c1Cl.O=c1[nH]c(=O)n([C@H]2C[C@H](O)[C@@H](CO)O2)cc1C(F)(F)F` gave an Euclidean distance of 1.25. In the case of `NC(CO)C(=O)NNCc1ccc(O)c(O)c1O` (stereo unspecified) [Benserazide HCl], the Euclidean distance was 0.967. `O=C(/C=C/c1ccc(O)cc1)c1ccc(O)cc1O` [Isoliquiritigenin] gave an Euclidean distance of 0.82. `O=C1C(O)=C([C@H]2CC[C@H](c3ccc(Cl)cc3)CC2)C(=O)c2ccccc21` [Atovaquone] was tested, and the Euclidean distance was 1.41. Compound `C=CCc1ccccc1OCC(O)CNC(C)C` (stereo unspecified) [Alprenolol hydrochloride] has an Euclidean distance of 1.77. `CCN1CCCC1CNC(=O)c1cc(S(=O)(=O)CC)c(N)cc1OC` (stereo unspecified) [Amisulpride] gave an Euclidean distance of 1.07. For `C#C[C@]1(O)CC[C@H]2[C@@H]3CCC4=CC(=O)CC[C@@H]4[C@H]3CC[C@@]21C` [Norethindrone], the Euclidean distance was 1.2. Work on `N#C/C(=C\c1ccc(O)c(O)c1)C(=O)NCc1ccccc1` [AG-490 (Tyrphostin B42)] yielded an Euclidean distance of 1.34. Work on `CN1CCc2c(c3ccccc3n2Cc2ccc(C(=O)NO)cc2)C1` [Tubastatin A HCl] yielded an Euclidean distance of 1.34. Compound `Oc1c(Cl)cc(Cl)c(Cl)c1Cc1c(O)c(Cl)cc(Cl)c1Cl` [Hexachlorophene] has an Euclidean distance of 3.31. With `CN1CC2c3ccccc3Oc3ccc(Cl)cc3C2C1` (stereo unspecified) [Asenapine] the Euclidean distance was 1.19. For `COc1cc2c(N3CCN(C(=O)Nc4ccc(OC(C)C)cc4)CC3)ncnc2cc1OCCCN1CCCCC1` [Tandutinib (MLN518)], the Euclidean distance was 2.68. For `CCOC(=O)[C@H](CCc1ccccc1)N[C@@H](C)C(=O)N1[C@H](C(=O)O)C[C@@H]2CCC[C@@H]21` [Ramipril], the Euclidean distance was 1.1. With `NC1(Cc2ccc(Cl)cc2)CCN(c2ncnc3[nH]ccc23)CC1` the Euclidean distance was 1.39.
